Screening data (PubChem BioAssay)
Only some compounds are listed: those with a hit (about 1.7% of all), similar ones and a draw of the others.
PfHsp40 yeast = restores yeast growth despite PfHsp40 toxicity | S. cerevisiae expressing PfHsp40, growth rescue, ATP luminescence | growth rescue, % at 12.5 µM | actives 0.68% (n = 340,000); in the data active = growth rescue above about 28%, passing the limit was not always enough;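 note: yeast W303a lacking pdr1 and pdr3 grown in galactose medium; growth measured after three days at 30 °C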
Mtb bLac sens = beta-lactam sensitization of Mtb H37Rv | M. tuberculosis H37Rv growth with meropenem, percent inhibition | inhibition, % at 25 µM | actives 0.27% (n = 330,000); call rule not given here;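 note: growth measured after seven days incubation then overnight dye step; 0% = bacteria only wells and 100% = bacteria with antibiotic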
RecA intein inh = blocks M. tuberculosis RecA intein splicing. P9WHJ3. cell-free RecA intein splicing, fluorescence. inhibition, % (no concentration beside the values). actives 0.75% (n = 290,000); in the data active = inhibition above about 30%;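 note: 0% = vehicle wells and 100% = reference inhibitor control wells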
Target sequence (P9WHJ3 whole entry, looked up): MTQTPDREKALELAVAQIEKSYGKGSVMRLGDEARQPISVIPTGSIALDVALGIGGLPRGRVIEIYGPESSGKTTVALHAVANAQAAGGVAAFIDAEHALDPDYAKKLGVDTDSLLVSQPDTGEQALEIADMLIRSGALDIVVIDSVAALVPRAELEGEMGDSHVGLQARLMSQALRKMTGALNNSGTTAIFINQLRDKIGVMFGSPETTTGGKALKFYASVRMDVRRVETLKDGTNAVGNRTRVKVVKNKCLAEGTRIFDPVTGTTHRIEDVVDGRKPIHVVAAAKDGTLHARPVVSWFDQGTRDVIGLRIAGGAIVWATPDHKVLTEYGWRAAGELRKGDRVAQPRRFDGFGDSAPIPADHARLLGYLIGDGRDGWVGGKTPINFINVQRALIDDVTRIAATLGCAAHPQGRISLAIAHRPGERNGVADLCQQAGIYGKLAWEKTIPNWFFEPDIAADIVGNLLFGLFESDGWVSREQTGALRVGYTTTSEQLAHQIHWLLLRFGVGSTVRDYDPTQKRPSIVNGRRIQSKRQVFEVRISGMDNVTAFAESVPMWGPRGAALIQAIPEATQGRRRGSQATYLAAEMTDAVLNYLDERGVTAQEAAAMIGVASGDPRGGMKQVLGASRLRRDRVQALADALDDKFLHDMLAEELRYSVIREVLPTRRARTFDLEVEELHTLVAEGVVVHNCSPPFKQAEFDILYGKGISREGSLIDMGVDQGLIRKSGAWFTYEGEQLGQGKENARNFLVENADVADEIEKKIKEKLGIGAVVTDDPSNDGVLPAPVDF
CCHFV vOTU inh = CCHFV vOTU protease inhibition; Pep-AMC fluorescence; actives 0.55% (n = 370,000); inhibition, % at 11.5 µM; AID 651958; in the data active = inhibition above about 30%; note: 0% = vehicle wells with enzyme and 100% = no enzyme wells
Mtb hypoxia rep = reduces hypoxia-regulated biosensor signal in M. tuberculosis. actives 0.1% (n = 300,000). fluorescence inhibition, % (no concentration beside the values). M. tuberculosis hypoxia-regulated fluorescent reporter, fluorescence; in the data active = fluorescence inhibition mostly above about 23%, no sharp cut-off; inactive = mostly below about 17%
An asterisk follows results filed as active; . = no result shown.

SMILES | PfHsp40 yeast | Mtb bLac sens | RecA intein inh | CCHFV vOTU inh | Mtb hypoxia rep
O=C(COC(=O)c1ccc2c(c1[N+](=O)[O-])C(=O)c1ccccc1C2=O)NC1CC1 | 0.5 | 2.6 | 70.6* | 11.3 | 11.1
C[C@H]1c2cccc(O)c2C(O)=C2C(=O)[C@]3(O)C(O)=C(C(N)=O)C(=O)[C@@H](N(C)C)C3[C@@H](O)C21 (stereo partly specified) | 0.0 | 99.0 | -7.6 | 4.5 | .
COc1cccc(CNC(=O)C2CCC(CNc3c(N4CCC(C)CC4)c(=O)c3=O)CC2)c1 (stereo unspecified) | 0.0 | -4.4 | -0.3 | 19.6 | -1.4
CCCOc1ccc(C2C(=C(O)c3c(C)[nH]c(C(=O)OC)c3C)C(=O)C(=O)N2CCN(C)C)cc1 (stereo unspecified) | . | . | . | . | 4.3
Nn1cnnc1NN=Cc1cccc(Cl)c1Cl | . | . | . | . | -10.6
O=S1(=O)CCOCC(c2ccccc2)N1Cc1ccccc1F (stereo unspecified) | . | . | . | . | 2.2
CCOC(=O)C1Nc2ccc(C(F)(F)F)cc2C2c3ccccc3CC12 (stereo unspecified) | 0.3 | -0.2 | 24.1 | 12.8 | 3.4
CCCCNc1c(-c2ccc(OC)c(SC3CCCCC3)c2)nc2ccc(C)cn12 | 0.0 | 89.0 | . | -38.5 | 5.4
COc1ccc(N2C(=O)CC(N(C)CCc3ccc(OC)c(OC)c3)C2=O)cc1 (stereo unspecified) | 6.9 | -4.4 | 2.1 | 7.7 | -1.7
COC(=O)c1ccc(C=NNC(=S)NC(C)C)cc1 | . | . | . | . | 17.7
Cc1nn(C(C)(C)C)c(OC(=O)c2cccs2)c1S(=O)(=O)c1ccccc1 | 66.8* | -5.2 | -1.1 | -0.7 | -2.4
O=c1oc(C2(O)CCCCC2)cc2ccc(C=Cc3ccc(F)cc3)cc12 | . | . | . | . | 14.4
C#CCNC(=O)C1=CC(c2ccc3c(c2)OCO3)CC(OCc2ccc(CO)cc2)O1 (stereo unspecified) | . | . | . | . | 4.1
O=C(COc1ccc(C=NNC(=O)c2ccncc2)cc1)Nc1cccc([N+](=O)[O-])c1 | . | . | . | . | 3.1
CCN(CC)c1ccc([N+](=O)[O-])cc1C=NNC(=O)CC#N | . | . | . | . | -1.6
CC(C)CC1CN=C(Nc2ccccc2)N1CC1CCCC1 (stereo unspecified) | . | . | . | . | 10.2
O=C(Nc1ccccc1)c1ccc2nc(-c3ccco3)c(-c3ccco3)nc2c1 | 1.5 | 23.3 | 19.3 | 48.0* | 8.3
Cc1cc(C(=O)NNC(=O)c2ccc(Cl)cc2)c2ccccc2n1 | 65.4* | -1.4 | . | -1.1 | 5.1
CC1NC(=O)[C@@]2(C)C(c3ccccc3)C3COc4ccccc4C3N2C1=O (stereo partly specified) | . | . | . | . | -0.5
CCOc1ccc(C=NNC(=O)CN2CCCCCCC2)cc1 | . | . | . | . | 11.9
CCCCN(C(=O)c1oc2ccc(OCC)cc2c1C)c1c(N)n(CCCC)c(=O)[nH]c1=O | 0.9 | -4.8 | -2.1 | 7.2 | .
Oc1ccc(Cl)cc1/C=C/c1ccc2cccc(O)c2n1 | 160.0* | . | -0.9 | -6.0 | -2.0
Cc1cc(NS(=O)(=O)c2ccc(C3CCCCC3)cc2)no1 | 509.5* | -1.4 | 2.9 | 19.4 | 0.4
C=CCn1c2ccccc2c(=O)c2cc(C#CCC(C)O)ccc21 (stereo unspecified) | . | . | . | . | 7.0
C/C(=N\Nc1ccc([N+](=O)[O-])cc1)c1ccco1 | 64.2* | 41.9 | -3.6 | 5.2 | .
SMILES | PfHsp40 yeast | Mtb bLac sens | RecA intein inh | CCHFV vOTU inh | Mtb hypoxia rep
O=C(Cn1nc(Cc2ccncc2)c2ccccc2c1=O)N1CCc2ccccc2C1 | -0.8 | -1.7 | . | 65.9* | .
CCCC(=O)O[C@]1(C(=O)CO)CCC2C3CCC4=CC(=O)CC[C@]4(C)C3C(O)C[C@@]21C (stereo partly specified) | . | . | . | . | 4.1
Cn1cc(/C=C/c2cc[n+](C)cc2)c2cc(Cl)ccc21 | 0.4 | 99.3 | -9.5 | 17.3 | 35.4*
CC(=O)c1cccc(NC(=O)NC2CCCCCCC2)c1 | -0.9 | 100.0 | 2.5 | 2.1 | 33.1*
Cc1cc(/C=C2\SC(=S)N(C)C2=O)c(C)n1-c1ccc(O)cc1 | 450.0* | 2.3 | 7.5 | 20.5 | 11.7
CC1=CC(=O)C(C(C)C)=C/C1=N/OS(=O)(=O)c1ccccc1 | 346.1* | 100.4 | 9.8 | -4.7 | .
O=C(c1nnsc1S(=O)(=O)c1ccc(Cl)cc1)N1CCOCC1 | -0.8 | . | 20.9 | 1.6 | 22.7
O=C(NCCN1CCC2(CC1)C(=O)NCN2c1ccccc1)c1ccc(F)cc1 | . | . | . | -7.8 | .
Clc1ccc(CCNc2nc3ccccc3s2)cc1 | 217.4* | 15.1 | 4.9 | 9.4 | -2.1
Cc1ccc(C=NN2CCN(Cc3ccccc3)CC2)cc1 | . | . | . | . | -14.9
CC=C(C)C(=O)OC(c1cc2ccc(=O)oc2cc1OC)C(O)C(C)(C)O (stereo unspecified) | . | . | . | . | 8.9
Cc1n[nH]c(C)c1N=Nc1ccc(Br)cc1 | 242.1* | 3.9 | 9.1 | 5.6 | 14.3
CCCn1c(=O)c(C(=O)NCCc2ccc(OC)c(OC)c2)c(O)c2ccccc21 | 191.8* | 0.5 | 2.4 | 7.4 | 8.2
O=[N+]([O-])c1ccc(N=Nc2ncc[nH]2)cc1 | 84.5* | 99.1 | 5.5 | 14.1 | .
CN(C(=O)c1cccc(COc2ccc(Cl)cc2Cl)c1)c1ccccc1 | 6.4 | 0.4 | 35.5* | -7.5 | -4.9
CCc1ccc(OCC(=O)NNCC(=O)Nc2ccc(OC)cc2)cc1 | 0.2 | . | . | -4.5 | 56.9*
Cc1ccccc1C(=O)NNC(=S)NC(=O)c1ccc(Cl)cc1Cl | 395.1* | 2.9 | 12.2 | 10.8 | 11.7
O=C(CCSc1nnc(-c2ccncc2)o1)Nc1ccc(Cl)cc1 | 197.0* | 99.9 | -1.9 | 6.1 | 5.0
Cc1cccc(N2CCN(CC(=O)N(C)Cc3ccccc3)CC2C)c1 (stereo unspecified) | 43.6* | 2.4 | 2.3 | -10.9 | -1.1
CC1CCN(S(=O)(=O)c2ccc(C(=O)Nc3nnc(C4CC4)o3)cc2)CC1 | 58.0* | 87.2 | -2.4 | 0.0 | -1.1
CN(C)n1cccc1/C=C(\C#N)S(=O)(=O)c1cccc(Cl)c1 | 31.8* | 2.4 | -0.4 | -6.3 | 5.6
Cc1ccc(COC[C@H](CC(C)C)N2CCN(C(=O)c3cccc(C(F)(F)F)c3)CCC2=O)cc1 | . | . | . | 25.6 | .
CC(CC(=O)Nc1ccc([N+](=O)[O-])cc1)=NNC(=O)c1ccccc1O | . | . | . | . | 3.2
COc1ccc(CN2CCNC(=O)C2CC(=O)N(C)Cc2nccs2)c(OC)c1 (stereo unspecified) | -0.9 | 5.7 | 1.0 | -3.7 | 5.2
Oc1ccc(O)c2c1C1(Cl)C(Cl)=C(Cl)C2(Cl)C1(Cl)Cl | 82.7* | . | . | 14.1 | 15.0
COc1ccc(Br)cc1[C@H]1[C@@H]2C=CCC[C@@]2(C)C(=O)N1Cc1ccccc1 | 2.4 | 2.6 | 31.9* | 2.4 | .
O=C(NN=Cc1ccc[nH]1)c1sc2ccccc2c1Cl | . | . | . | . | -6.8
CC1Nc2ncnc(N3CCc4ccccc4C3)c2N(Cc2ccc(Br)cc2)C1=O (stereo unspecified) | -0.8 | 3.0 | 35.0* | 5.4 | .
